Hits are enriched below; roughly 3.3% of the tested compounds scored in any of these assays.
PI4K2A block: inhibitors of human PI4K2A; purified PI4K2A, ADP-Glo luminescence, 1 h; stronger effect = lower value; activity change, negative = inhibition, % at 76.9 µM; Q9BTU6; 420,000 tested, 0.13% active; in the data active means activity change below about -50%
Target sequence (Q9BTU6 whole entry, looked up): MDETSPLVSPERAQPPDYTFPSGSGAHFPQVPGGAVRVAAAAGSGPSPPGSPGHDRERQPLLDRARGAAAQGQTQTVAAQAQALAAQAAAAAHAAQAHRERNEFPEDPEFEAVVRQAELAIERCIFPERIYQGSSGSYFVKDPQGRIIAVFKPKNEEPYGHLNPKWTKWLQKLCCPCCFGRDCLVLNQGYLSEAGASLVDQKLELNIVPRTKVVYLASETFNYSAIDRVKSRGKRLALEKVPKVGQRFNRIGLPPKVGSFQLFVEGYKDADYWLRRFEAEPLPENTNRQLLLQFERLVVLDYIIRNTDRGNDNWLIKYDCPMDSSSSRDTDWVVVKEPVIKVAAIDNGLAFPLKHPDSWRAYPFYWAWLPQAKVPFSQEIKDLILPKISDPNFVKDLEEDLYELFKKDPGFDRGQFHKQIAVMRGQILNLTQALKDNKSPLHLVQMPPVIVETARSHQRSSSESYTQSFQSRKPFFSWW
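Compounds are screened against recombinant PI4K2A using PI as substrate and ATP, the latter dispensed at 300 microM. Reactions run one hour at ambient temperature before ADP-Glo detection; full inhibition defined by wells lacking enzyme.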
D3 ag: activates the human D3 dopamine receptor | AID 652048 | max activation, % | 410,000 tested, 0.58% active | D3R DiscoveRx beta-arrestin cells, luminescence, 90 min; in the data active means max activation above about 30%
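Agonist-mode cell screen: cells plated at 1500/well and incubated overnight at 37 °C, then exposed to library compounds for 90 min at 37 °C. Detection reagent was added for 30–60 min at room temperature, and luminescence was read.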
LDHA block: LDHA (human) enzyme inhibition; purified LDHA, NADH/diaphorase-resazurin fluorescence; stronger effect = lower value; activity change, % (values are at about 110 or 230 µM); 480,000 tested, 0.15% active; AID 1347041; in the data active means activity change below about -30%
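LDH5 2 nM; NADH 0.06 mM, pyruvate 0.2 mM; 200 mM Tris pH 7.4, EDTA, Tween-20; 5 min RT. Detection: diaphorase 0.133 mg/mL + resazurin 37 µM, fluorescence ex540/em590 at 0 and 20 min; normalized to enzyme-free and DMSO wells.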
DRD3 antagonist: blocks the human D3 dopamine receptor; max response, negative = inhibition, %; D3R cells, DiscoveRx beta-arrestin luminescence, antagonist mode; stronger effect = lower value; 360,000 tested, 2.5% active; P35462; in the data active means max response below about -50%
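Cells plated overnight at 1500 cells/well, then exposed to library compounds with dopamine controls for 90 minutes at 37 degrees C. DiscoveRx reagent added for 30–60 minutes at room temperature; luminescence read, quantitative HTS format.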
PI5P4Ka inh: PI5P4K alpha (human) kinase inhibition | AID 652105 | PI5P4Kalpha enzyme, ADP-Glo luminescence, 60 min; stronger effect = lower value | 330,000 tested, 1.2% active | max response, % | P48426; active means max response of -50% or lower; further: value at the top dose of about 77 µM
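ADP-Glo luminescence end-point read after a 60 min room-temperature kinase reaction of PI5P4Kalpha plus substrate, initiated with ATP at 5 microM final. Buffer: 0.038 M HEPES pH 7.4, EGTA, 0.1% CHAPS, 5% DMSO.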
Large screens that a line does not name were inactive; ! = not confirmed by another sample.

CCCCn1c(N)c(S(=O)(=O)c2ccc(C)cc2)c2nc3ccccc3nc21	D3 ag 32
CC[n+]1c(/C=C/C=C/N(C(C)=O)c2ccccc2)sc2cc(OC)ccc21	PI5P4Ka inh -54.0
c1ccc(N2CCN(c3ncnc4scc(-c5cccs5)c34)CC2)cc1	D3 ag 50.5 (no result: PI5P4Ka inh)
O=C(/C=C/Nc1ccccc1)c1ccc(Cl)cc1Cl	none
CC(=O)Oc1c(C)c2c3c(c1OC(C)=O)[C@@H](C)CC[C@@H]3[C@@H](C)C[C@H]2C=C(C)C	D3 ag 43.2
COc1ccc(S(=O)(=O)NCCO)c2ccccc12	none (no result: PI4K2A block, D3 ag, DRD3 antagonist, PI5P4Ka inh)
Cc1ccc(CN2CCN(/N=C/c3ccc(O)c(O)c3)CC2)cc1	DRD3 antagonist -64
Cn1c(CNC(=O)c2ccccc2F)nnc1SCc1ccc(Cl)cc1	none
N#Cc1c(-c2ccco2)cc(-c2cccnc2)nc1N	none (no result: PI5P4Ka inh)
CN1CCN2c3ncccc3Cc3ccccc3[C@@H]2C1	none
N#CC1=C(N)Oc2n[nH]c(-c3ccccc3)c2C1c1cccnc1 (stereo not given)	DRD3 antagonist inconclusive, PI5P4Ka inh inconclusive
CN(C)c1cc[n+](CC(=O)Nc2cc(C(F)(F)F)ccc2Cl)cc1	DRD3 antagonist -59 (no result: PI5P4Ka inh)
Cc1[nH]n(-c2ccccc2)c(=O)c1C(c1cc(Cl)ccc1O)c1c(C)[nH]n(-c2ccccc2)c1=O	PI4K2A block -51.0 (no result: DRD3 antagonist, PI5P4Ka inh)
CN(/N=C/c1cc([N+](=O)[O-])ccc1O)c1ccccc1	none
CC(C)n1c(NC2CCCCC2)nc2c1c(=O)n(C)c(=O)n2C	none (no result: PI4K2A block, D3 ag, DRD3 antagonist, PI5P4Ka inh)
Nc1c(C(=O)Nc2nc3ccccc3s2)sc2nc(-c3cccs3)ccc12	PI4K2A block -63 (no result: PI5P4Ka inh)
COc1ccc(CN(C)C(=O)c2cc(Cl)c3c(c2)OCCO3)c(OC)c1	none (no result: PI4K2A block, D3 ag, DRD3 antagonist, PI5P4Ka inh)
CC1(C)NC(=O)N(c2ccc([N+](=O)[O-])c(C(F)(F)F)c2)C1=O	D3 ag 36!
N#C/C(=C/c1cccc(F)c1)S(=O)(=O)c1ccc(Cl)cc1	none (no result: PI4K2A block, D3 ag, DRD3 antagonist, PI5P4Ka inh)
CC1CC(C)(C)N(C(=O)CN2CCN(C)CC2)c2ccccc21 (stereo not given)	LDHA block -34.8, DRD3 antagonist inconclusive
COc1ccc(/C=N/n2c(C)nc3ccccc3c2=O)cc1	none
CC(=O)N1CCN(c2ccc(Nc3ncnc4c3oc3ccccc34)cc2)CC1	DRD3 antagonist -64
CCC(=O)OC1(c2ccccc2)CC(C(C)(C)C)CN(C)C1C (stereo not given)	none (no result: PI4K2A block, D3 ag, DRD3 antagonist, PI5P4Ka inh)
CC(NS(=O)(=O)c1cccs1)c1ccccc1 (stereo not given)	none (no result: PI4K2A block, D3 ag, DRD3 antagonist, PI5P4Ka inh)
COc1ccccc1NC(=O)Nc1ccnn1C1CCCCC1	none
CCN(CC)c1cc(Cl)c2nonc2c1N	none
Cc1ccc(C(=O)NC(NC(=S)Nc2ccc(S(N)(=O)=O)cc2)C(Cl)(Cl)Cl)cc1 (stereo not given)	LDHA block -34.5
CC(C)N1C(=O)S/C(=C/c2ccc(Sc3nc4ccccc4[nH]3)o2)C1=O	none
CC(C)C(=O)C1=Cc2cccc([N+](=O)[O-])c2OC1N1CCOCC1 (stereo not given)	DRD3 antagonist -53.6
CN1CCN(CCCNCc2cn(CCC#N)c3ccccc23)CC1	LDHA block -40.2
O=C(CN1CCN(Cc2ccccc2)CC1)c1c[nH]c2ccccc12	DRD3 antagonist -54.5
Cc1ccccc1C(=O)NCc1nnc(SCC(=O)N2c3ccccc3Sc3ccccc32)n1C	DRD3 antagonist -63.8
O=C(CN1CCCCCC1)Nc1cc(C(F)(F)F)ccc1Cl	DRD3 antagonist -77
OCCN1CCN(C2CCC(c3ccc(F)cc3)c3ccc(F)cc32)CC1 (stereo not given)	DRD3 antagonist -63
CCCC[C@H]1C2CC(OC(=O)Nc3cccc(Cl)c3)C(C2)[C@H]2CCCCN21 (stereo not given in full)	none (no result: D3 ag, LDHA block, DRD3 antagonist, PI5P4Ka inh)
Fc1ccc(CNCc2cccs2)cc1	none (no result: PI4K2A block, D3 ag, DRD3 antagonist, PI5P4Ka inh)
Cc1cc(C(=O)OC(C)C(=O)NC(N)=O)c2ccccc2n1 (stereo not given)	LDHA block -31.8 (no result: PI4K2A block, D3 ag, DRD3 antagonist, PI5P4Ka inh)
Cn1c2ccccc2c2cc(/C=N/NC(=O)c3cc(O)cc(O)c3)ccc21	PI5P4Ka inh -74
COc1cccc(C(=O)NC(=S)Nc2ccc(Cl)cc2C(=O)O)c1	PI5P4Ka inh -63.1
O=C(COC(=O)CCc1c[nH]c2ccccc12)NC(c1ccccc1)c1ccccc1	D3 ag 39.5
CCC(C#CCN1CCCCC1)(CC)OCCC#N	DRD3 antagonist -56
COCCn1c(SCC(=O)Nc2cccnc2Cl)nc2cc(Cl)ccc2c1=O	none
O=C(CSc1nc(-c2ccccc2)nc2ccc(F)cc12)Nc1cccc(C(=O)O)c1	PI5P4Ka inh -50.1
O=C(NCC#Cc1ccccc1)C1CCN(C(=O)/C=C/c2ccccc2)CC1	none (no result: PI4K2A block, D3 ag, DRD3 antagonist, PI5P4Ka inh)
CC(=O)Nc1ccc2oc(-c3cccc4ccccc34)nc2c1	none (no result: PI4K2A block, D3 ag, DRD3 antagonist, PI5P4Ka inh)
